Screening results as filed in PubChem.
PostGolgi yeast = growth inhibition of a yeast mutant, post-Golgi transport screen | inhibition, % at 10 µM | post-Golgi transport phenotypic cell assay | 98,000 compounds, 0.9% hits;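 also: yeast cells grown in 1536-well plates; yeast grown about 18 h at 30C before absorbance read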
CYP2C9 inhib = blocks human cytochrome P450 2C9; P11712; inhibition, % at 5 µM; AID 777; 96,000 compounds, 20% hits; CYP2C9 Supersomes, luciferin-H conversion, luminescence;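 active = blocking of liver enzyme CYP2C9 beyond about 50% at 5 µM, limit read from the data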
PostGolgi ctrl = yeast control strain growth, post-Golgi counter-screen | inhibition, % at 10 µM | efflux-deficient yeast background strain, growth absorbance A615, 16 h | 98,000 compounds, 5% hits
CYP2C19 inhib = human CYP2C19 inhibition. inhibition, % at 5 µM. 96,000 compounds, 21% hits. CYP2C19 Supersomes, luciferin-H EGE luminescence, 30 min. P33261;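 active = CYP2C19 inhibition above a set limit at 5 µM in the primary screen, cut at about 50% in these data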;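 also: plate controls were negative control wells for no effect and 2.5 mM tranylcypromine positive control for full effect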
Target sequence (P33261 whole entry, looked up): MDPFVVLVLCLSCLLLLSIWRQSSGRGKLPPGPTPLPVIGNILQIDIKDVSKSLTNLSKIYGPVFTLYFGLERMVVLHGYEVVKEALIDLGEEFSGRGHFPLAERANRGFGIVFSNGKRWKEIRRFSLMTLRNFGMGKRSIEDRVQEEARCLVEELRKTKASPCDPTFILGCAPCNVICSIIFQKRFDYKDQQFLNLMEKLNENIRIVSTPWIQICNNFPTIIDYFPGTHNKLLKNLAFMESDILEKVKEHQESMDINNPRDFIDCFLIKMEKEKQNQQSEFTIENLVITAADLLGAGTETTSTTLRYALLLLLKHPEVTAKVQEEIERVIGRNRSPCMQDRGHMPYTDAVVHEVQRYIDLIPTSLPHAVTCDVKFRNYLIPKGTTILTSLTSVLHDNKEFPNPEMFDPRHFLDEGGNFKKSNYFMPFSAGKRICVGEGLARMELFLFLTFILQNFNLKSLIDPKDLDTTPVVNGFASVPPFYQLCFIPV
CYP2C9 activ = CYP2C9 (human) activation; activation factor at 5 µM; 96,000 compounds, 1.4% hits; AID 1024; recombinant CYP2C9, luciferin-H conversion, luminescence; stronger effect = higher value; factor 1 = untreated enzyme, 0 = blocked; P11712;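 active = activation factor of 2 or more for CYP2C9 at a 5 µM dose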;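 also: 0 = sulfaphenazole-blocked wells and 1 = vehicle-only wells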
CYP2C19 act = cytochrome P450 2C19 (human) activation | P33261 | recombinant CYP2C19, luciferin-H EGE luminescence; stronger effect = higher value; 0 = fully inhibited enzyme, 1 = untreated enzyme | activation factor at 5 µM | 96,000 tested, under 10 active;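 active = activation factor of at least 2 at 5 µM in the primary screen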;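 also: 0 = wells with 2.5 mM tranylcypromine and 1 = vehicle-only wells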
An asterisk follows results filed as active; x = no result given. Rows were chosen to be rich in hits. Some 32% of all compounds tested hit in one or more screens of this group. Rule as the data show it, unless noted: active = inhibition above about 30%; inactive = the rest.

SMILES | PostGolgi yeast | CYP2C9 inhib | PostGolgi ctrl | CYP2C19 inhib | CYP2C9 activ | CYP2C19 act
Cc1noc(C)c1C(=O)OCC(=O)Nc1cc(Cl)ccc1Oc1ccccc1 | 1 | 63* | 38* | 39 | 0.4 | 0.6
N/C(=N\OC(=O)CC1CCCCC1)c1ccccn1 | -6 | 10 | 28 | 24 | 0.9 | 0.8
COc1ccc(C(=O)NC(=S)NC(C)(C)C)cc1Br | 11 | 2 | 28 | 11 | 1 | 0.9
O=S(=O)(Cc1ccc(Cl)cc1)Nc1ccc2c(c1)OCO2 | -1 | -7 | 1 | 1 | 1.1 | 1
O=c1c2ccccc2nc(SCc2nnc(-c3ccccc3Br)o2)n1-c1ccccc1 | -1 | x | 39* | x | x | x
COC(=O)NCCOc1cc(C)ccc1C | -11 | -11 | 13 | 21 | 1.1 | 0.8
CN1C2C=C(N(CCc3c[nH]c4ccccc34)C(=O)c3ccc(Cl)cc3)CC1CC2 (stereo not given) | 4 | 1 | -1 | 7 | 1 | 0.9
O=C(CCN1C(=O)C2C3C=CC(C3)C2C1=O)N1CCN(c2ccc(F)cc2)CC1 (stereo not given) | 6 | -9 | -4 | -7 | 1.1 | 1.1
COc1ccc(N2CCN(C(=O)C(OC(C)=O)c3ccccc3)CC2)cc1 (stereo not given) | -1 | -11 | 15 | -4 | 1.1 | 1
Cc1cc(NC(=O)c2c(F)cccc2F)n(-c2nc3ccccc3[nH]2)n1 | -1 | 52* | 30* | 29 | 0.5 | 0.7
Brc1ccc(-c2nc(N/N=C/c3cccnc3)c3ccccc3n2)cc1 | 2 | 64* | 11 | 43 | 0.4 | 0.6
CCc1ccc(S(=O)(=O)NCc2cn3c(C)csc3n2)s1 | -6 | -20 | -2 | 78* | 1.2 | 0.2
Cc1ccc(S(=O)(=O)Cc2ccc(C(=O)NCc3ccc4c(c3)OCO4)o2)cc1 | -6 | 98* | 34* | 84* | 0 | 0.2
CS(=O)(=O)N(CC(=O)Nc1ccc2c(c1)OCO2)Cc1ccccc1 | 3 | 48 | 2 | 70* | 0.5 | 0.3
CCCCSc1c(C)c2cc3c(cc2[nH]c1=O)OCO3 | -10 | 12 | 16 | 86* | 0.9 | 0.1
COc1ccc(CNC(=O)C2CC(=O)N(c3ccc(OCC(=O)N4C(C)CCCC4C)cc3)C2)cc1 (stereo not given) | 0 | 61* | -3 | 31 | 0.4 | 0.7
CC(C)NCCCOc1ccc(C(C)(C)c2ccccc2)cc1 | 9 | 0 | 4 | -5 | 1 | 1
Cc1cc(Cl)ccc1OCCCC(=O)N1CCN(C(=O)c2ccco2)CC1 | 3 | 27 | 6 | 65* | 0.7 | 0.4
Cc1nn2c(N3CCOCC3)c3c(nc2c1-c1ccccc1)CCCC3 | 1 | 77* | 79* | -8 | 0.2 | 1.1
Brc1ccc2c(c1)OCCOCCOc1cc(Br)ccc1OCCOCCOCCO2 | 0 | 85* | 68* | 88* | 0.2 | 0.1
CCOC(=O)c1ccc(Oc2cc(C)nc(SC)n2)cc1 | 0 | 9 | 6 | 15 | 0.9 | 0.8
CCOc1ccc(C2c3c(oc4cc(C)c(C)cc4c3=O)C(=O)N2CCCN(C)C)cc1OC (stereo not given) | 5 | 56* | 18 | 11 | 0.4 | 0.9
O=C(Nc1nc(-c2cccs2)cs1)c1ccc(Cl)s1 | 32* | x | 21 | x | x | x
CCCCC(=O)Nc1cccc(NC(=O)c2ccc(Br)o2)c1 | 2 | 93* | -1 | 70* | 0.1 | 0.3
O=C(c1nn2c(C(F)(F)F)cc(-c3ccco3)nc2c1Br)N1CCCc2ccccc21 | 2 | 76* | 13 | 79* | 0.2 | 0.2
SMILES | PostGolgi yeast | CYP2C9 inhib | PostGolgi ctrl | CYP2C19 inhib | CYP2C9 activ | CYP2C19 act
COC(=O)c1ccc(/C=N/OCC(=O)NC2CCCC(C)C2C)cc1 (stereo not given) | 11 | 40 | 40* | 23 | 0.6 | 0.8
COC(=O)c1sc(NC(=O)COc2ccc(C)cc2)nc1C | -1 | 60* | 11 | 34 | 0.4 | 0.7
Cc1ccc(NC(=O)CSc2nc3ccccc3c3nc4ccccc4n23)cc1 | -3 | 20 | -6 | -8 | 0.8 | 1.1
CCC(C)Nc1nc(OC)nc(N(C)C#N)n1 (stereo not given) | -3 | -10 | 28 | 6 | 1.1 | 0.9
O=C(c1cccnc1)N1CCN(Cc2cccc(Br)c2)CC1 | 7 | 27 | 5 | 94* | 0.7 | 0.1
C/C(=C\C(=O)c1ccc(C)cc1)Nc1cccc(O)c1 | -5 | -44 | 2 | 21 | 1.4 | 0.8
O=C(CC1CCCCC1)c1c(O)c2ccccc2oc1=O | 0 | 28 | 9 | -6 | 0.7 | 1.1
COCCN(CC(=O)NCc1ccccc1)C(=O)CCC(=O)Nc1nccs1 | -7 | 6 | -5 | 2 | 0.9 | 1
CCCS(=O)(=O)n1nc(-c2ccc(Br)cc2)cc1N | 4 | 86* | 9 | 68* | 0.1 | 0.3
O=C1NC(c2cn(-c3ccccc3)nc2-c2cccs2)C(C(=O)c2cccnc2)C(O)(C(F)(F)F)N1 (stereo not given) | -4 | 14 | -1 | 4 | 0.9 | 1
CC1CCC(C(=O)NC(C(=O)NCc2cccnc2)C(C)C)CC1 (stereo not given) | 2 | 66* | 4 | 41 | 0.3 | 0.6
CCN1CCN(C(=O)c2ccc3c(=O)n(Cc4ccccc4OC)c(=S)[nH]c3c2)CC1 | -1 | 23 | 1 | 16 | 0.8 | 0.8
COC(=O)c1c(NC(=O)c2ccccc2)sc(Cc2ccccc2)c1C | -5 | 24 | 8 | -9 | 0.8 | 1.1
CC(C)(C)NC(=O)Cn1c(SCC(N)=O)nc2ccccc21 | 3 | -16 | 5 | -18 | 1.2 | 1.2
O=C(CSc1ccc2nnc(-c3ccccn3)n2n1)NCc1ccc2c(c1)OCO2 | 1 | x | 28 | x | x | x
Cc1c(N=C2SCC(=O)N2c2c(C)n(C)n(-c3ccccc3)c2=O)c(=O)n(-c2ccccc2)n1C | 0 | -1 | 4 | 4 | 1 | 1
COc1ccccc1Oc1nnnn1-c1ccc(C(N)=O)cc1 | -1 | 12 | 3 | 26 | 0.9 | 0.7
O=C(NCCCN1CCOCC1)C1CCC(=O)N1CCc1ccccc1 (stereo not given) | -1 | -3 | 8 | -5 | 1 | 1.1
Brc1ccc2ncnc(Nc3ccc(N4CCOCC4)cc3)c2c1 | 4 | -8 | 2 | 10 | 1.1 | 0.9
COCCn1nnnc1C(c1ccc2ncccc2c1)N1CCc2ccccc21 (stereo not given) | -7 | 80* | 4 | 94* | 0.2 | 0.1
CN1/C(=C\C(=O)CN2C(=O)NC3(CCCCCC3)C2=O)C(C)(C)c2ccccc21 | 0 | 79* | 8 | 88* | 0.2 | 0.1
CCCCOc1ccc(/C=c2\sc3ncnn3c2=O)cc1 | -8 | 10 | 6 | -2 | 0.9 | 1
COc1ccc(OC)c(-c2cc(C(=O)NCc3cccs3)no2)c1 | 0 | x | -2 | x | x | x
COc1cccc(NC(=O)CNC(C)CCC(C)C)c1 (stereo not given) | 4 | 26 | 6 | 79* | 0.7 | 0.2
CCCCC(=O)Nc1ncc(Br)s1 | -5 | 37 | 13 | 76* | 0.6 | 0.2
Cc1ccc(-c2c(C#N)c(N)nc3c2CCCC3)s1 | 9 | -25 | 7 | 21 | 1.3 | 0.8
